Experimental data from PubChem BioAssay AID651903 (Broad Institute, 2012).
The whole screen tested about 22,000 compounds, of which about 1,100 (5%) were called active. Rule as the data show it: active = activity score above about 55%; inconclusive = no clear call, values can overlap the other calls; inactive = below that. For the sample, actives were picked, then their nearest neighbours and some compounds at random.

Assay: T. cruzi growth inside host cells – cell-based, plate reader, single point, set 2, primary screen (AID 651903);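 also: parasites and compound incubated about four days before reading; 0% = median of neutral control wells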
Settings: intracellular Trypanosoma cruzi in host cells, at 5.01 µM, active compounds read high

Q: Which activity score (inhibition) does the source give for COc1ccc(S(=O)(=O)N(C)C[C@@H]2Oc3ccc(NS(=O)(=O)c4cn(C)cn4)cc3C(=O)N([C@@H](C)CO)C[C@@H]2C)cc1 here?
A: The activity score (inhibition) was -13% (inactive).

Q: With C[C@@H]1CN([C@H](C)CO)C(=O)Cc2cc(NS(=O)(=O)c3ccc(F)cc3)ccc2O[C@@H]1CN(C)S(=O)(=O)c1ccc(F)cc1 as the compound, how does the activity score (inhibition) read?
A: The activity score (inhibition) was 47.1% (inactive).

Q: With COc1ccc(S(=O)(=O)Nc2ccc3c(c2)C(=O)N([C@H](C)CO)C[C@H](C)[C@H](CN(C)Cc2ccc(C(F)(F)F)cc2)O3)cc1 as the compound, how does the activity score (inhibition) read?
A: Its activity score (inhibition) is 24.5% (inactive).

Q: With C[C@@H]1CN([C@H](C)CO)C(=O)Cc2cc(NC(=O)Nc3ccc(F)cc3)ccc2O[C@@H]1CN(C)C(=O)Nc1ccc2c(c1)OCO2 as the compound, how does the activity score (inhibition) read?
A: The activity score (inhibition) was -18.5% (inactive).

Q: For COc1ccc(CN(C)C[C@H]2Oc3c(NC(=O)c4ccncc4)cccc3C(=O)N([C@H](C)CO)C[C@@H]2C)cc1, which activity score (inhibition) is on record?
A: The activity score (inhibition) was 80.9% (active).

Q: With C[C@H](CO)N1C[C@H](C)[C@H](CN(C)S(C)(=O)=O)Oc2c(NC(=O)Nc3cccc4ccccc34)cccc2C1=O as the compound, how does the activity score (inhibition) read?
A: The activity score (inhibition) was -17.4% (inactive).

Q: For C[C@H]1CN([C@@H](C)CO)C(=O)Cc2cc(NC(=O)Cc3ccccc3)ccc2O[C@@H]1CN(C)Cc1ccc(Cl)c(Cl)c1, which activity score (inhibition) is on record?
A: Its activity score (inhibition) is 41.9% (inactive).

Q: For COc1ccc(S(=O)(=O)N(C)C[C@H]2Oc3ccc(NS(=O)(=O)c4ccc(C)cc4)cc3CC(=O)N([C@@H](C)CO)C[C@@H]2C)cc1, which activity score (inhibition) is on record?
A: The activity score (inhibition) was -20.8% (inactive).

Q: With C[C@@H]1CN([C@H](C)CO)C(=O)Cc2cc(NC(=O)NC3CCCCC3)ccc2O[C@H]1CN(C)Cc1ccc(Cl)c(Cl)c1 as the compound, how does the activity score (inhibition) read?
A: The activity score (inhibition) was 7.26% (inactive).

Q: With COc1ccc(NC(=O)N(C)C[C@@H]2Oc3ncc(-c4cccc(OC)c4)cc3C(=O)N([C@H](C)CO)C[C@@H]2C)cc1 as the compound, how does the activity score (inhibition) read?
A: The activity score (inhibition) was 16.6% (inactive).

Q: Which activity score (inhibition) does the source give for C[C@@H]1CN([C@@H](C)CO)C(=O)c2cccc(NC(=O)c3ccc(-c4nccs4)cc3)c2O[C@@H]1CN(C)Cc1ccncc1 here?
A: The activity score (inhibition) was 20.7% (inactive).

Q: Which activity score (inhibition) does the source give for Cc1ccc(S(=O)(=O)N(C)C[C@H]2Oc3ccc(NS(C)(=O)=O)cc3CC(=O)N([C@@H](C)CO)C[C@H]2C)cc1 here?
A: The activity score (inhibition) was 5.47% (inactive).

Q: Which activity score (inhibition) does the source give for C[C@H]1CN([C@@H](C)CO)C(=O)Cc2cc(NC(=O)Nc3ccc(C(F)(F)F)cc3)ccc2O[C@H]1CN(C)Cc1ccc(C(=O)O)cc1 here?
A: The activity score (inhibition) was -28.2% (inactive).

Q: With C[C@@H]1CN([C@H](C)CO)C(=O)Cc2cc(NC(=O)Nc3cccc4ccccc34)ccc2O[C@@H]1CN(C)Cc1ccc(C(F)(F)F)cc1 as the compound, how does the activity score (inhibition) read?
A: Its activity score (inhibition) is 67.4% (active).

Q: Which activity score (inhibition) does the source give for C[C@H](CO)N1C[C@H](C)[C@H](CN(C)C(=O)Nc2cccc3ccccc23)Oc2ncc(C#Cc3ccccc3)cc2C1=O here?
A: The activity score (inhibition) was 67.5% (active).

Q: Which activity score (inhibition) does the source give for Cc1ccc(S(=O)(=O)N(C)C[C@H]2Oc3c(NC(=O)c4ccc(-c5nccs5)cc4)cccc3C(=O)N([C@H](C)CO)C[C@H]2C)cc1 here?
A: The activity score (inhibition) was 69.5% (active).

Q: With C[C@H]1CN([C@@H](C)CO)C(=O)Cc2cc(NC(=O)NC3CCCCC3)ccc2O[C@@H]1CN(C)Cc1ccc(Oc2ccccc2)cc1 as the compound, how does the activity score (inhibition) read?
A: Its activity score (inhibition) is 75.3% (active).

Q: With C[C@@H]1CN([C@H](C)CO)C(=O)c2cc(NC(=O)Nc3ccc(C(F)(F)F)cc3)ccc2O[C@H]1CN(C)C(=O)Nc1ccccc1 as the compound, how does the activity score (inhibition) read?
A: The activity score (inhibition) was 4.44% (inactive).

Q: With C[C@@H]1CN([C@H](C)CO)C(=O)CCCn2cc(nn2)CO[C@H]1CN(C)S(C)(=O)=O as the compound, how does the activity score (inhibition) read?
A: Its activity score (inhibition) is -20.6% (inactive).

Q: With C[C@H](CO)N1C[C@H](C)[C@H](CN(C)C)Oc2ncc(/C=C/c3ccccc3)cc2C1=O as the compound, how does the activity score (inhibition) read?
A: The activity score (inhibition) was 71.7% (active).

Q: With C[C@@H]1CN([C@H](C)CO)C(=O)c2cccc(NC(=O)c3nc4ccccc4s3)c2O[C@H]1CN(C)Cc1ccccc1 as the compound, how does the activity score (inhibition) read?
A: Its activity score (inhibition) is 32.1% (inactive).
